# Data from PubChem BioAssay (NCI).
# This is part of a sample that, as a whole, favours compounds with a hit. Of some 79,000 tested, about 15% had one in any assay. Unmarked numbers belong to inactive results. Calls of active or inactive are those of the source. Rule as the data show it: active = growth inhibition above about 70%; inactive = the rest.
# Columns and labels:
# [1] = NCI Yeast Anticancer Drug Screen. Data for the wt1 strain (AID 149);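 also: 0% = growth of vehicle-treated wt1 cultures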; conditions: S. cerevisiae wt1 strain (SPY 50644) growth inhibition, active compounds read high
# Outline: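 Each compound is tested on wt1 yeast and the loss of growth versus vehicle gives the inhibition value.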
# [2] = NCI Yeast Anticancer Drug Screen. Data for the rad50EPP+ strain (AID 151);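 also: 0% = growth of vehicle-treated control cultures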; conditions: S. cerevisiae rad50 mutant strain, active compounds read high
# Outline: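 Measured: growth inhibition of rad50EPP+ yeast. Reference: vehicle-treated controls. Screen uses strains with defined genetic alterations in DNA damage repair or cell cycle control.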
# [3] = NCI Yeast Anticancer Drug Screen. Data for the mgt1 strain (AID 153); conditions: S. cerevisiae mgt1 mutant growth inhibition, active compounds read high
# Outline: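 Compounds were applied to mgt1 mutant yeast, and growth was then compared against vehicle-treated control cultures to give percent inhibition.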
# [4] = NCI Yeast Anticancer Drug Screen. Data for the rad50 strain (AID 155);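 also: 0% = growth of vehicle-only cultures of the same strain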; conditions: S. cerevisiae rad50 strain growth inhibition, active compounds read high
# Outline: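 Vehicle-treated cultures provide the reference for the growth inhibition reported for compound-exposed, repair-deficient yeast.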
# [5] = NCI Yeast Anticancer Drug Screen. Data for the mec2-1 strain (AID 157); conditions: S. cerevisiae mec2-1 strain, active compounds read high
# Outline: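 Compounds were applied to mec2-1 yeast cells. Their growth was then compared with that of vehicle-treated cultures to give growth inhibition.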
# [6] = NCI Yeast Anticancer Drug Screen. Data for the sgs1 mgt1 strain (AID 161);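 also: 0% = growth of cultures given vehicle only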; conditions: S. cerevisiae sgs1 mgt1 strain, active compounds read high
# Outline: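 Compounds are added to genetically altered yeast, and growth is compared with cultures given vehicle alone to give percent inhibition.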
# [7] = NCI Yeast Anticancer Drug Screen. Data for the CLN2oe strain (AID 163);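 also: 0% = growth of vehicle-only control cultures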; conditions: S. cerevisiae CLN2oe strain, active compounds read high
# Outline: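 Cells of an engineered yeast line with disturbed cell-cycle regulation are treated with compound. Inhibition of growth is then calculated relative to the vehicle-treated reference.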
# [8] = NCI Yeast Anticancer Drug Screen. Data for the cln2 rad14 strain (AID 165);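 also: 0% = growth equal to vehicle treated cultures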; conditions: S. cerevisiae cln2 rad14 strain, active compounds read high
# Outline: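 Strain: cln2 rad14 yeast, altered in cell cycle control and DNA damage repair. Read-out: growth inhibition vs vehicle.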
# [9] = NCI Yeast Anticancer Drug Screen. Data for the bub3 strain (AID 167); conditions: S. cerevisiae bub3 mutant strain, active compounds read high
# Outline: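 Mutant yeast screening strain plus compound; vehicle-treated cultures serve as the 0% inhibition reference.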
# [10] = NCI Yeast Anticancer Drug Screen. Data for the wt2 strain (AID 169); conditions: S. cerevisiae wt2 strain growth inhibition, active compounds read high
# Outline: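 Growth of compound-treated yeast is measured and expressed as inhibition relative to vehicle-only controls.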
# [11] = NCI Yeast Anticancer Drug Screen. Data for the mlh1 strain (AID 171);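 also: 0% = growth of vehicle-treated control cultures of the same strain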; conditions: S. cerevisiae mlh1 strain growth inhibition, active compounds read high
# Outline: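 Test agents were incubated with yeast bearing a defined DNA damage repair or cell cycle control alteration; values are growth inhibition normalised to vehicle-treated cultures.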
# [12] = NCI Yeast Anticancer Drug Screen. Data for the sgs1 strain (AID 173);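 also: 0% = growth of vehicle-only control cultures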; conditions: S. cerevisiae sgs1 mutant, active compounds read high
# Outline: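 Strain with an altered DNA repair or cell cycle pathway exposed to compound. Growth then measured. Value = inhibition versus vehicle control.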
# [13] = NCI Yeast Anticancer Drug Screen. Data for the mlh1 rad18 strain (AID 175); conditions: S. cerevisiae mlh1 rad18 strain growth inhibition, active compounds read high
# Outline: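 A repair-deficient yeast strain is exposed to test compound, and growth is scored relative to vehicle-treated controls.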
# [14] = NCI Yeast Anticancer Drug Screen. Data for the rad18 strain (AID 177); conditions: S. cerevisiae rad18 mutant growth inhibition, active compounds read high
# Outline: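 DNA-repair-defective yeast; compound treatment; growth inhibition scored against vehicle.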
# [15] = NCI Yeast Anticancer Drug Screen. Data for the rad14 strain (AID 159);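 also: 0% = growth of vehicle-treated control cultures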; conditions: S. cerevisiae rad14 strain growth inhibition, active compounds read high
# Outline: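 Inhibition of growth is reported for a repair-deficient yeast mutant following compound treatment, calculated relative to cultures that received vehicle.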
# [16] = at 5.0 µM (retest, dose inferred, filed as 0.5)
# [17] = at 50.0 µM (retest, dose inferred, filed as 5.0)
smiles,measurement,setting,value
O=C(/C=C(\c1ccccc1)N1CC1)c1ccccc1,growth inhibition,[1]; at 1.2 µM,-5%
same,growth inhibition,[1]; at 3.7 µM,-4%
same,growth inhibition,[1]; at 11.0 µM,-5%
same,growth inhibition,[1]; at 33.0 µM,0%
same,growth inhibition,[1]; at 100.0 µM,84% (active)
same,growth inhibition,[2]; at 1.2 µM,2%
same,growth inhibition,[2]; at 3.7 µM,17%
same,growth inhibition,[2]; at 11.0 µM,50%
same,growth inhibition,[2]; at 33.0 µM,72% (active)
same,growth inhibition,[2]; at 100.0 µM,86% (active)
same,growth inhibition,[3]; at 1.2 µM,-2%
same,growth inhibition,[3]; at 3.7 µM,-4%
same,growth inhibition,[3]; at 11.0 µM,-4%
same,growth inhibition,[3]; at 33.0 µM,19%
same,growth inhibition,[3]; at 100.0 µM,93% (active)
same,growth inhibition,[4]; at 1.2 µM,-13%
same,growth inhibition,[4]; at 3.7 µM,-7%
same,growth inhibition,[4]; [16],-140%
same,growth inhibition,[4]; at 11.0 µM,8%
same,growth inhibition,[4]; at 33.0 µM,33%
same,growth inhibition,[4]; [17],86% (active)
same,growth inhibition,[4]; at 50.0 µM,62.5%
same,growth inhibition,[4]; at 100.0 µM,98% (active)
same,growth inhibition,[5]; at 1.2 µM,2%
same,growth inhibition,[5]; at 3.7 µM,1%
same,growth inhibition,[5]; [16],-46%
same,growth inhibition,[5]; at 11.0 µM,12%
same,growth inhibition,[5]; at 33.0 µM,-1%
same,growth inhibition,[5]; [17],28%
same,growth inhibition,[5]; at 50.0 µM,59.8%
same,growth inhibition,[5]; at 100.0 µM,97% (active)
same,growth inhibition,[6]; [16],-58%
same,growth inhibition,[6]; [17],47%
same,growth inhibition,[6]; at 50.0 µM,17.2%
same,growth inhibition,[7]; at 1.2 µM,4%
same,growth inhibition,[7]; at 3.7 µM,1%
same,growth inhibition,[7]; at 11.0 µM,0%
same,growth inhibition,[7]; at 33.0 µM,0%
same,growth inhibition,[7]; at 100.0 µM,84% (active)
same,growth inhibition,[8]; [16],-63%
same,growth inhibition,[8]; [17],12%
same,growth inhibition,[8]; at 50.0 µM,0.55%
same,growth inhibition,[9]; at 1.2 µM,-7%
same,growth inhibition,[9]; at 3.7 µM,0%
same,growth inhibition,[9]; [16],-62%
same,growth inhibition,[9]; at 11.0 µM,8%
same,growth inhibition,[9]; at 33.0 µM,21%
same,growth inhibition,[9]; [17],54%
same,growth inhibition,[9]; at 50.0 µM,63.9%
same,growth inhibition,[9]; at 100.0 µM,93% (active)
same,growth inhibition,[10]; at 1.2 µM,0%
same,growth inhibition,[10]; at 3.7 µM,0%
same,growth inhibition,[10]; at 11.0 µM,1%
same,growth inhibition,[10]; at 33.0 µM,3%
same,growth inhibition,[10]; at 100.0 µM,93% (active)
same,growth inhibition,[11]; at 1.2 µM,7%
same,growth inhibition,[11]; at 3.7 µM,-3%
same,growth inhibition,[11]; at 11.0 µM,-5%
same,growth inhibition,[11]; at 33.0 µM,6%
same,growth inhibition,[11]; at 100.0 µM,98% (active)
same,growth inhibition,[12]; at 1.2 µM,1%
same,growth inhibition,[12]; at 3.7 µM,2%
same,growth inhibition,[12]; at 11.0 µM,3%
same,growth inhibition,[12]; at 33.0 µM,31%
same,growth inhibition,[12]; at 100.0 µM,97% (active)
same,growth inhibition,[13]; [16],-139%
same,growth inhibition,[13]; [17],73% (active)
same,growth inhibition,[13]; at 50.0 µM,67.5%
same,growth inhibition,[14]; at 1.2 µM,-1%
same,growth inhibition,[14]; at 3.7 µM,4%
same,growth inhibition,[14]; at 11.0 µM,13%
same,growth inhibition,[14]; at 33.0 µM,16%
same,growth inhibition,[14]; at 100.0 µM,96% (active)
OC1(c2ccccc2)CC2CCC(C1)N2CCCC(O)(c1ccccc1)c1ccccc1 (stereo unspecified),growth inhibition,[1]; at 1.2 µM,1%
same,growth inhibition,[1]; at 3.7 µM,1%
same,growth inhibition,[1]; at 11.0 µM,2%
same,growth inhibition,[1]; at 33.0 µM,6%
same,growth inhibition,[1]; at 100.0 µM,24%
same,growth inhibition,[2]; at 1.2 µM,-5%
same,growth inhibition,[2]; at 3.7 µM,-3%
same,growth inhibition,[2]; at 11.0 µM,0%
same,growth inhibition,[2]; at 33.0 µM,2%
same,growth inhibition,[2]; at 100.0 µM,5%
same,growth inhibition,[4]; at 1.2 µM,-6%
same,growth inhibition,[4]; at 3.7 µM,-15%
same,growth inhibition,[4]; [16],-8%
same,growth inhibition,[4]; at 11.0 µM,-13%
same,growth inhibition,[4]; at 33.0 µM,21%
same,growth inhibition,[4]; [17],6%
same,growth inhibition,[4]; at 50.0 µM,33.2%
same,growth inhibition,[4]; at 100.0 µM,62%
same,growth inhibition,[5]; at 1.2 µM,0%
same,growth inhibition,[5]; at 3.7 µM,1%
same,growth inhibition,[5]; [16],-10%
same,growth inhibition,[5]; at 11.0 µM,4%
same,growth inhibition,[5]; at 33.0 µM,18%
same,growth inhibition,[5]; [17],10%
same,growth inhibition,[5]; at 50.0 µM,-2.2%
same,growth inhibition,[5]; at 100.0 µM,37%
same,growth inhibition,[15]; at 1.2 µM,4%
same,growth inhibition,[15]; at 3.7 µM,5%
same,growth inhibition,[15]; at 11.0 µM,15%
same,growth inhibition,[15]; at 33.0 µM,53%
same,growth inhibition,[15]; at 100.0 µM,96% (active)
same,growth inhibition,[6]; [16],-2%
same,growth inhibition,[6]; [17],44%
same,growth inhibition,[6]; at 50.0 µM,71.8% (active)
same,growth inhibition,[7]; at 1.2 µM,-4%
same,growth inhibition,[7]; at 3.7 µM,-5%
same,growth inhibition,[7]; at 11.0 µM,-2%
same,growth inhibition,[7]; at 33.0 µM,12%
same,growth inhibition,[7]; at 100.0 µM,49%
same,growth inhibition,[8]; [16],1%
same,growth inhibition,[8]; [17],52%
same,growth inhibition,[8]; at 50.0 µM,2.55%
same,growth inhibition,[9]; at 1.2 µM,0%
same,growth inhibition,[9]; at 3.7 µM,0%
same,growth inhibition,[9]; [16],8%
same,growth inhibition,[9]; at 11.0 µM,5%
same,growth inhibition,[9]; at 33.0 µM,30%
same,growth inhibition,[9]; [17],67%
same,growth inhibition,[9]; at 50.0 µM,53.7%
same,growth inhibition,[9]; at 100.0 µM,80% (active)
same,growth inhibition,[10]; at 1.2 µM,-1%
same,growth inhibition,[10]; at 3.7 µM,-1%
same,growth inhibition,[10]; at 11.0 µM,1%
same,growth inhibition,[10]; at 33.0 µM,17%
same,growth inhibition,[10]; at 100.0 µM,80% (active)
same,growth inhibition,[11]; at 1.2 µM,1%
same,growth inhibition,[11]; at 3.7 µM,1%
same,growth inhibition,[11]; at 11.0 µM,3%
same,growth inhibition,[11]; at 33.0 µM,23%
same,growth inhibition,[11]; at 100.0 µM,80% (active)
same,growth inhibition,[12]; at 1.2 µM,1%
same,growth inhibition,[12]; at 3.7 µM,3%
same,growth inhibition,[12]; at 11.0 µM,3%
same,growth inhibition,[12]; at 33.0 µM,38%
same,growth inhibition,[12]; at 100.0 µM,89% (active)
same,growth inhibition,[13]; [16],-7%
same,growth inhibition,[13]; [17],26%
same,growth inhibition,[13]; at 50.0 µM,53.5%
same,growth inhibition,[14]; at 1.2 µM,0%
same,growth inhibition,[14]; at 3.7 µM,-1%
same,growth inhibition,[14]; at 11.0 µM,4%
same,growth inhibition,[14]; at 33.0 µM,28%
same,growth inhibition,[14]; at 100.0 µM,57%
